High-throughput results deposited in PubChem by National Center for Advancing Translational Sciences (NCATS).
The list is not random: actives were taken first. Their share in the collection is about 19%.
HT1080 IDH1KD tx = kills HT-1080 cells with IDH1 knockdown; 360,000 compounds, 2% hits; HT-1080 IDH1 knockdown viability, ATP luminescence, 48 h; Potency, µM (doses to about 46.1 µM), for inactives: top-dose activity, negative = toxicity, hits mostly cytotoxic; AID 686971;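 further: potency means the concentration at half of the fitted maximal effect; 0% = DMSO wells and -100% = cell-free medium wells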
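Using the IDH1-knockdown HT-1080 line run in the same batch and compound series as the NT line, viability after 48 h at 37 °C was determined by CellTiter-Glo luminescence and expressed as % activity.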
DT40 TDP1 CPT = DT40-hTDP1 cell growth loss with CPT | chicken DT40 Tdp1-/-;hTDP1 cells + 20 nM CPT, ATP luminescence, 48 h | Potency, µM (series often up to 46.2 µM), inactives show top-dose activity change, negative = growth inhibition, actives largely listed as inhibitors | 420,000 compounds, 12% hits | AID 686979; further: potency means the concentration at half of the fitted maximal effect; nearly all actives have a fitted effect of over 55% in size
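Chicken DT40 Tdp1-/- cells stably complemented with human TDP1 were seeded at 400 cells/well in medium containing 20 nM camptothecin, exposed to pin-transferred compounds, and grown at 37 °C for at least 48 hr. Viability was read as ATP luminescence.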
IL-1B inflam inh = blocks inflammasome-driven IL-1 beta release | THP-1 LPS/ATP IL-1B secretion, AlphaLISA, 16 h; active compounds read low | activity change, % at 57.5 µM | 360,000 compounds, 4.7% hits; in the data active means activity change below about -50%; inconclusive means mostly about -30% to -49%
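Secreted IL-1B measured by AlphaLISA bead assay after 16 h compound exposure of THP-1 cells; compounds (final up to 57.5 uM) added 1 h before LPS (250 ng/mL) and ATP (1.25 mM) stimulation; lower signal means less secretion.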
DT40 TDP1 no CPT = qHTS for Inhibitors of human tyrosyl-DNA phosphodiesterase 1 (TDP1): qHTS in cells in absence of CPT | Potency, µM (titrated, usually from 46.2 µM), without a hit: at the highest dose activity change, negative = growth inhibition, actives largely listed as inhibitors | DT40 Tdp1-/- hTDP1 cells, no CPT, ATP luminescence, 48 h | 420,000 compounds, 15% hits; further: potency means the concentration at half of the fitted maximal effect; nearly all actives have a fitted effect of over 55% in size
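Seeded 400 DT40-hTDP1 cells/well (vehicle DMSO, no 20 nM CPT); pinned compounds; ≥48 hr at 37 °C; CellTiter-Glo luminescence as viability measure.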
HT1080-NT tox = kills 2HG-producing HT-1080-NT fibrosarcoma cells; HT-1080-NT fibrosarcoma viability, CellTiter-Glo ATP luminescence, 48 h; Potency, µM (titrated, usually from 46.1 µM), for the others: top-dose activity, negative = less viability, usual class: cytotoxic; 360,000 compounds, 1.6% hits; AID 686970;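 further: NT is the 2HG producing partner of a matched IDH1 knockdown line; potency means the concentration at half of the fitted maximal effect; 0% = DMSO-treated cells and -100% = media-only wells without cells; nearly all actives have a fitted effect of over 55% in size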
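HT-1080-NT; 750 cells/well; 5% FBS RPMI; 48 h compound, 37 degrees C; CellTiter-Glo luminescence; curve fitting and curve-class assignment.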
Starred values were filed as active, the others as inactive; ? = inconclusive; . = not tested or not shown; ! = not confirmed by another sample. Unless noted, the call rests on the fitted dose curve; in most records, active means well fitted curve in the direction sought with a large enough effect; inconclusive means small, poorly fitted or top-dose-only effect, or another doubt; inactive means no such curve, though single readings can be large; an effect the other way counts as inactive or inconclusive. Unless noted, on the % scale 0 is the no-effect control and ±100 the full control effect.

SMILES	HT1080 IDH1KD tx	DT40 TDP1 CPT	IL-1B inflam inh	DT40 TDP1 no CPT	HT1080-NT tox
Cc1cccc(CCN2C(N(C)C)=NC[C@@H]2Cc2ccccc2)c1	-11.4%	?	-59.2*	?	?
CCOC(=O)c1ccc(NC(=O)NC2CCN(CC(=O)NCc3ccc4c(c3)OCO4)CC2)cc1	-4.9%	-19.4%	2.6	-25.1%	-2.1%
COc1cc2c(cc1OC)C(C)N(C(=O)c1cccc([N+](=O)[O-])c1)CC2 (configuration not stated)	-26.6%	?	-52.9*	?	-9.0%
O=C(Nc1ccccc1N1CCCC1)c1cccc(S(=O)(=O)N2CCOCC2)c1	5.4%	?	-8.7	?	8.1%
CN(C)c1ccc(-c2csc(C(C)(O)c3cccc(F)c3)n2)cc1 (configuration not stated)	?	13µM*	-17.2	20.6µM*	25.9µM*
CCOC(=O)c1c(CC(C)C)csc1NC(=O)COC(=O)c1cc(OC)c(OC)cc1[N+](=O)[O-]	9.2%	11.6µM*	18.1	5.8µM*	4.5%
CCN(CC)c1ccc(NC(=S)NC(=O)c2ccco2)cc1	?	18.4µM*	-18.2	18.4µM*	-19.8%
CCOC(=O)CN1C(=O)CN(c2ccc(C)c(C)c2)C1=O	9.0%	-0.4%	19.4	-5.5%	22.1%
CC(=O)c1ccc(CCCc2ccc(C(C)=O)cc2)cc1	-13.3%	?	?	?	-0.7%
CCOC(=O)Nc1ccc2c(CNC(C)c3ccccc3OC)cc(=O)oc2c1 (configuration not stated)	-6.7%	?	-6.8	23.1µM*	-1.8%
Cc1nn(CC(=O)Nc2cccc(C(F)(F)F)c2)c(=O)c2cccn12	-3.7%	?	24.4	-14.9%	1.2%
N#C/C(=C/c1ccc(N2CCOCC2)o1)c1nc2ccccc2[nH]1	?	?	-22.4	?	-25.0%
O=C(/C=C/c1ccc([N+](=O)[O-])cc1)c1ccco1	-0.7%	?	0.0	?	-5.3%
CC(=O)N1c2ccccc2S(=O)(=O)c2c1ccc1ccccc21	18.5%	-0.2%	?	-3.5%	5.4%
Cc1ccc2oc(C(=O)NCC(c3ccc(Cl)cc3)N3CCOCC3)c(C)c2c1 (configuration not stated)	.	8.2µM*	.	10.3µM*	.
CCOC(=O)CNC(=O)CSc1nc2c(C)cccc2cc1CC	-3.1%	?	-97.7*	?	-0.9%
COC(=O)C(Cc1c[nH]c2ccccc12)NC(=O)COc1cccc(C)c1 (configuration not stated)	.	-19.6%	.	?	.
COc1ccc(NC(=O)C2CCC(C(C)(C)C)CC2)cc1S(=O)(=O)N1CCOCC1 (configuration not stated)	-23.8%	20.6µM*	35.1	?	-3.2%
CC1(C(=O)NS(C)(=O)=O)CCN1C(=O)C/C=C/c1ccccc1 (configuration not stated)	22.6%	-19.9%	-2.7	-14.5%	?
CC(=O)Nc1nonc1-c1nnc(SCc2ccc(F)cc2Cl)n1C	.	?	.	14.6µM*	.
Cc1ccc(NC(=O)CSc2nnc3ccc(-c4ccncc4)nn23)cc1	-5.5%	-21.7%	-4.6	-19.1%	-3.6%
O=C(Cc1ccccc1)NCC(=O)N/N=C/c1ccc([N+](=O)[O-])s1	?	23.1µM*	?	14.6µM*	-24.8%
CCOCCNC(=O)c1ccccc1C(=O)NCCOCC	6.4%	-0.6%	-6.6	0.2%	18.0%
CC(=O)N1CCc2cc(NC(=O)C3(C)CCN3Cc3ccccc3OC(F)F)ccc21 (configuration not stated)	?	25.9µM*	-9.4	18.4µM*	?
O=C(/C=C/c1cc([N+](=O)[O-])ccc1OC(F)F)Nc1cccc2ccccc12	0.0%	?	9.7	?	-1.4%
SMILES	HT1080 IDH1KD tx	DT40 TDP1 CPT	IL-1B inflam inh	DT40 TDP1 no CPT	HT1080-NT tox
CC(C)(C)c1ccc(C(=O)NC(=S)Nc2sc3c(c2C#N)CCC3)cc1	-6.2%	?	?	?	3.3%
OCC1(CCOc2ccccc2)CCN(Cc2ccc(OC(F)F)cc2)CC1	?	0.2%	-90.6*	?	?
Cc1cc(C)cc(N(C(=O)c2ccccn2)C(C(=O)NC2CCCCC2)c2ccncc2)c1 (configuration not stated)	23.1%	14.7%	10.6	-8.1%	-0.5%
CC(=O)c1cc(Cl)ccc1OC(=O)c1ccco1	1.5%	3.3%	13.1	-12.6%	-1.6%
CN(c1ccc(F)cc1)S(=O)(=O)c1ccc(Cl)c(C(=O)Nc2ccncc2)c1	-21.8%	18.4µM*	33.0	13µM*	-5.7%
O=C(/C=C/NNC(=O)c1ccccc1O)c1ccccc1	?	?	-3.1	16.4µM*	-24.1%
CC(=O)Nc1sc(N/N=C\c2ccco2)nc1-c1cccs1	-2.1%	?	-19.8	?	-2.7%
CC(C)c1ccccc1NC(=O)COC(=O)Cc1c[nH]c2ccccc12	0.4%	0.082µM*	0.0	-10.5%	-3.3%
CSc1nnc(-c2cc3ccccc3cc2O)n1C	-3.5%	10.0%	4.8	7.8%	-9.3%
CCOc1ncccc1C(=O)NCCCSc1ccccc1	1.5%	-23.4%	-8.3	?	4.1%
Cc1ccc(NC(=O)Cc2nc(-c3c[nH]c(C(=O)N4CCCC4)c3)cs2)c(C)c1	7.0%	?	14.5	?	13.0%
Cc1[nH]c2ccccc2c1/C=N/NC(=O)c1cccc(F)c1	-1.5%	-7.3%	18.8	11.5%	1.9%
CC(C)C[C@H]1CN=C(Nc2ccccc2)N1CCC(C)c1ccccc1 (some centres not stated)	-14.4%	?	?	?	-11.0%
